Results reported in PubChem BioAssay (NCI).
About 83,000 compounds went through this panel and 20% of them were active in at least one assay; those are over-represented in the sample as a whole.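 For each line, cells grew in 96-well plates with the test compound present at a single concentration for 48 hours.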 Active and inactive are the calls of the source. How the source made its calls: active means growth percent below 10; inactive means the rest.

Columns and labels:
Test in all cases: NCI-60 one-dose screen, 48 h (100 = growth as untreated, 0 = no growth, -100 = all killed)
Conditions in all cases: 10 µM unless noted
DU-145 prostate = tested on: DU-145 prostate
K-562 leukemia = tested on: K-562 leukemia
MALME-3M melanoma = tested on: MALME-3M melanoma
MDA-MB-231 breast = tested on: MDA-MB-231 breast
RXF 393 renal = tested on: RXF 393 renal
SF-268 CNS = tested on: SF-268 CNS
SF-295 CNS = tested on: SF-295 CNS
SF-539 CNS = tested on: SF-539 CNS
UACC-257 melanoma = tested on: UACC-257 melanoma
M14 melanoma = tested on: M14 melanoma

Measured: growth

O=C1c2cccc3cccc(c23)C(=O)N1C/C=C/c1ccc2c3c(cccc13)C(=O)N(CCO)C2=O
inactive: DU-145 prostate 70.4% | K-562 leukemia 79.9% | MALME-3M melanoma 75.5% | MDA-MB-231 breast 62.1% | RXF 393 renal 27.9% | SF-268 CNS 87.7% | SF-295 CNS 76.5% | SF-539 CNS 72.7% | UACC-257 melanoma 79.8% | M14 melanoma 87.8%

CN(C)CCCNC(=O)c1cncnc1Nc1ccc(OCc2cccc(F)c2)c(Cl)c1
active: K-562 leukemia -57.7% | MALME-3M melanoma -11.7% | MDA-MB-231 breast -43.4% | SF-539 CNS -71.2% | UACC-257 melanoma -63.2% | M14 melanoma -71.4%
inactive: DU-145 prostate 23.4% | RXF 393 renal 20.5% | SF-268 CNS 34.5% | SF-295 CNS 71.9%

COc1ccc(C(=O)/C=C/c2ccc(Cl)cc2)cc1S(=O)(=O)Nc1c(N)nc(SC)[nH]c1=O
inactive: DU-145 prostate 88.3% | MALME-3M melanoma 90.1% | MDA-MB-231 breast 68.2% | RXF 393 renal 92% | SF-268 CNS 45.3% | SF-295 CNS 90.1% | UACC-257 melanoma 90.9% | M14 melanoma 74.7%
active: K-562 leukemia 3.84% | SF-539 CNS -5.49%

O=S(=O)(NCCNc1nccc(-c2c(-c3ccc(F)c(O)c3)nc3sccn23)n1)c1ccc(F)cc1
active: MALME-3M melanoma 5.92% | RXF 393 renal -4.56%
inactive: DU-145 prostate 34.4% | K-562 leukemia 14.7% | MDA-MB-231 breast 25.5% | SF-268 CNS 37.3% | SF-295 CNS 53.4% | SF-539 CNS 44.3% | UACC-257 melanoma 32.1% | M14 melanoma 15.5%

N[C@H]1CCC[C@@H]1NCCCCN1C(=O)c2cccc3cc([N+](=O)[O-])cc(c23)C1=O
inactive: DU-145 prostate 29.9% | K-562 leukemia 25.2% | MALME-3M melanoma 73% | MDA-MB-231 breast 39.5% | RXF 393 renal 44.1% | SF-268 CNS 36.5% | SF-295 CNS 66.6% | SF-539 CNS 38.1% | UACC-257 melanoma 72.7% | M14 melanoma 76.8%

CN1CCN(C(=O)C(C)(C)c2ccc(C(=O)Nc3cn4cc(-c5ccncc5)ccc4n3)cc2)CC1
inactive: DU-145 prostate 16.1% | K-562 leukemia 10.2% | MDA-MB-231 breast 21.1% | UACC-257 melanoma 13% | M14 melanoma 13.1%
active: MALME-3M melanoma -11.9% | RXF 393 renal -61.1% | SF-268 CNS 9.95% | SF-295 CNS 8.85% | SF-539 CNS -1.81%

Cc1c(CN)cc(-c2ccc(Cl)cc2)n1-c1ccccc1
inactive: DU-145 prostate 89.2% | K-562 leukemia 66.1% | MALME-3M melanoma 107% | MDA-MB-231 breast 87.1% | RXF 393 renal 84.6% | SF-268 CNS 86.4% | SF-295 CNS 87.7% | SF-539 CNS 93.7% | UACC-257 melanoma 91.1% | M14 melanoma 82.8%

C=C(C)[C@@H]1CCC[C@]2(C(=O)O)CC[C@]3(C)[C@@H](CC[C@@H]4[C@@]5(C)C/C(=C/c6ccncc6)C(=O)C(C)(C)[C@@H]5CC[C@]43C)[C@@H]12
inactive: DU-145 prostate 32.9% | K-562 leukemia 13.7% | MALME-3M melanoma 72% | MDA-MB-231 breast 12.2% | RXF 393 renal 34.4% | SF-268 CNS 52.1% | SF-295 CNS 27.2% | SF-539 CNS 26.3% | UACC-257 melanoma 57.9% | M14 melanoma 45.8%

COc1ccc(/C=C/C(c2cc(OC)c(OC)c(OC)c2)n2cncn2)cc1 (stereo not given)
inactive: DU-145 prostate 61.2% | K-562 leukemia 17.7% | MALME-3M melanoma 61.3% | MDA-MB-231 breast 50.1% | RXF 393 renal 46.5% | SF-268 CNS 57.1% | SF-295 CNS 22.5% | SF-539 CNS 56.5% | UACC-257 melanoma 46.4% | M14 melanoma 17.9%

C=C(C)[C@@H]1CC[C@]2(COC(C)=O)CC[C@]3(C)[C@H](CC[C@@H]4[C@@]5(C)CCCN(C(C)=O)C(C)(C)[C@@H]5CC[C@]43C)[C@@H]12
active: K-562 leukemia 0.971% | M14 melanoma -65.9%
inactive: DU-145 prostate 59.9% | MALME-3M melanoma 51% | MDA-MB-231 breast 45.2% | RXF 393 renal 64.1% | SF-268 CNS 90.9% | SF-295 CNS 104% | SF-539 CNS 81% | UACC-257 melanoma 60%

C[C@@H]1O[C@@H](O[C@@H]2C[C@H](c3ccc4c(c3O)C(=O)C3=C(C4=O)[C@@]4(O)C(=O)C[C@](C)(O)C[C@@]4(O)C=C3)O[C@H](C)[C@H]2O)CC[C@@H]1O[C@H]1C[C@@H](O)[C@H](O)[C@@H](C)O1
inactive: DU-145 prostate 110% | K-562 leukemia 94.4% | MALME-3M melanoma 65.4% | MDA-MB-231 breast 105% | RXF 393 renal 113% | SF-268 CNS 87% | SF-295 CNS 102% | SF-539 CNS 100% | UACC-257 melanoma 98.4% | M14 melanoma 110%

C=C1C(=O)O[C@H]2[C@H]1CC/C(COC(=O)NCc1ccc(Cn3c(=O)sn(-c4ccc(C#N)cc4)c3=O)cc1)=C\CC[C@@]1(C)O[C@@H]21
inactive: K-562 leukemia 20.4% | MALME-3M melanoma 56.9% | MDA-MB-231 breast 48.6% | RXF 393 renal 52.7% | SF-268 CNS 75.1% | SF-295 CNS 102% | SF-539 CNS 61.2% | UACC-257 melanoma 69.4% | M14 melanoma 68.8%
active: DU-145 prostate 8.56%

Cc1ccc(CNc2c3ccccc3nc3ccccc23)cc1
active: K-562 leukemia 2.99%
inactive: DU-145 prostate 33.5% | MALME-3M melanoma 16.2% | MDA-MB-231 breast 43.2% | RXF 393 renal 10.1% | SF-268 CNS 51.9% | SF-295 CNS 31.3% | SF-539 CNS 18.1% | UACC-257 melanoma 39.4% | M14 melanoma 28%

N#Cc1c(Nc2ccc(N3CCOCC3)cc2)nc(SCC(=O)c2ccc(Br)cc2)nc1-c1ccccc1
inactive: DU-145 prostate 106% | K-562 leukemia 99.3% | MALME-3M melanoma 111% | MDA-MB-231 breast 109% | RXF 393 renal 126% | SF-268 CNS 103% | SF-295 CNS 104% | SF-539 CNS 98.7% | UACC-257 melanoma 102% | M14 melanoma 97.3%

O=C(C1=Cc2cc3ccccc3n2Cc2cnnn21)c1ccc(O)cc1
inactive: DU-145 prostate 89.9% | K-562 leukemia 11% | MALME-3M melanoma 57.8% | MDA-MB-231 breast 75.5% | RXF 393 renal 59% | SF-268 CNS 71.9% | SF-295 CNS 56.9% | SF-539 CNS 61.5% | UACC-257 melanoma 84% | M14 melanoma 24.9%

Fc1cc(Nc2ccc3c(OCCCN4CCOCC4)cccc3n2)ccc1Cl
inactive: DU-145 prostate 48.1% | MALME-3M melanoma 21.4% | SF-268 CNS 48.5% | SF-539 CNS 15.7% | UACC-257 melanoma 75.9%
active: K-562 leukemia -34.8% | MDA-MB-231 breast -18.9% | RXF 393 renal 1.26% | SF-295 CNS -46.2% | M14 melanoma -31.1%

N#C/C(=C\C=C\c1ccc(-c2cc(Cl)ccc2Cl)o1)c1nc2ccccc2s1
inactive: DU-145 prostate 112% | K-562 leukemia 100% | MALME-3M melanoma 95.4% | MDA-MB-231 breast 72% | RXF 393 renal 99.3% | SF-268 CNS 98.6% | SF-295 CNS 96.5% | SF-539 CNS 93.9% | UACC-257 melanoma 95% | M14 melanoma 103%

COc1ccc(NC(=O)Nc2ccc(OCCCCCC(=O)NO)cc2)cc1
inactive: DU-145 prostate 106% | K-562 leukemia 88.3% | MALME-3M melanoma 97.5% | MDA-MB-231 breast 105% | RXF 393 renal 98.3% | SF-268 CNS 101% | SF-295 CNS 109% | SF-539 CNS 103% | UACC-257 melanoma 73.4% | M14 melanoma 95.3%

COc1ccc(/C=C(/C(=O)n2cnnn2)c2cc(OC)c(OC)c(OC)c2)cc1
inactive: DU-145 prostate 25.1% | K-562 leukemia 15.3% | MALME-3M melanoma 62.5% | MDA-MB-231 breast 36.7% | SF-268 CNS 49% | UACC-257 melanoma 70.2%
active: RXF 393 renal -4.36% | SF-295 CNS -7.45% | SF-539 CNS -7.92% | M14 melanoma -2.57%

Cc1ccc(-c2csc(N(C(=O)N3CCN(c4cc5c(cc4F)c(=O)c(C(=O)O)cn5C4CC4)CC3)c3ccccc3)n2)cc1
active: MALME-3M melanoma 3.95% | RXF 393 renal 4.05% | SF-295 CNS 2.22% | SF-539 CNS -0.211% | UACC-257 melanoma 9.78%
inactive: DU-145 prostate 21.4% | K-562 leukemia 13.5% | MDA-MB-231 breast 24.2% | SF-268 CNS 20.4% | M14 melanoma 21.1%

Cn1c(=O)c2[nH]c(SCC(=O)Nc3ccc(C(=O)/C=C/c4ccccc4Cl)cc3)nc2n(C)c1=O
inactive: DU-145 prostate 102% | K-562 leukemia 84.4% | MALME-3M melanoma 112% | MDA-MB-231 breast 106% | RXF 393 renal 105% | SF-268 CNS 89.7% | SF-295 CNS 90.5% | SF-539 CNS 101% | UACC-257 melanoma 86.1% | M14 melanoma 99.5%

CCN1C(=O)N(CC)C2C1NN=c1s/c(=C3\C(=O)N(CC(C)C)c4ccccc43)c(=O)n12 (stereo not given)
active: SF-295 CNS 6.8% | SF-539 CNS -23.5%
inactive: DU-145 prostate 10.4% | K-562 leukemia 10.5% | MALME-3M melanoma 59.6% | MDA-MB-231 breast 12.3% | RXF 393 renal 21.9% | SF-268 CNS 54.9% | UACC-257 melanoma 65.5% | M14 melanoma 18.8%

Nc1nc2c(c3ncccc13)C(c1cccc(Cl)c1)Cc1ncccc1-2 (stereo not given)
active: SF-295 CNS 0.813% | SF-539 CNS -19.9% | M14 melanoma 6.41%
inactive: DU-145 prostate 21.5% | K-562 leukemia 14% | MALME-3M melanoma 67.7% | MDA-MB-231 breast 28.8% | RXF 393 renal 10.7% | SF-268 CNS 45.6% | UACC-257 melanoma 63.6%

CN1CCN(Cc2ccc(NC(=O)c3cncc(C#Cc4cnc(N)c5ncccc45)c3)cc2C(F)(F)F)CC1
active: MALME-3M melanoma -73.5% | MDA-MB-231 breast -78.7% | RXF 393 renal -83.9% | SF-268 CNS -18.1% | SF-539 CNS -87% | M14 melanoma -87%
inactive: DU-145 prostate 18.1% | K-562 leukemia 13.9% | SF-295 CNS 31.2% | UACC-257 melanoma 17.1%

O=C(Cc1cccc(OC(F)(F)F)c1)Nc1ccc(CCCCc2nnc(NC(=O)Cc3ccccn3)s2)nn1
inactive: DU-145 prostate 86.9% | K-562 leukemia 45.7% | MALME-3M melanoma 82.8% | MDA-MB-231 breast 84.6% | RXF 393 renal 52.1% | SF-268 CNS 78.7% | SF-295 CNS 60.6% | SF-539 CNS 81.9% | UACC-257 melanoma 92.9% | M14 melanoma 50.8%

CCN(CC)CCN1C(=O)c2c(c(C)c3c(oc4ccc(O)cc43)c2C)C1=O
inactive: MALME-3M melanoma 73.3% | RXF 393 renal 98.2% | SF-268 CNS 37.1% | SF-295 CNS 89.7% | UACC-257 melanoma 93.1% | M14 melanoma 38.3%
active: DU-145 prostate 0.0633% | K-562 leukemia 6.29% | MDA-MB-231 breast -28.7% | SF-539 CNS -99.5%
